Tests used:
Assay in all cases: PBM binding z-score (relative to random genomic background probes); higher = stronger binding; sequences stand for … in GC…GCGATTGACAGCGTAGAATGAAGG
[1] = test system: PPARg:RXRa DBDmut IVT, anti-RXR (DBD mutation: RXRa K156A/R161A, NR concentration 270 nM, RXRa partner concentration 90 nM)
Procedure, shortened: (§1)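 Binding z-scores were set against random background probes. The data came from custom Agilent 4×180K protein-binding microarrays carrying double-stranded probes with 34-nt variable regions, incubated 1 h with ligand-free nuclear receptor dimers. Partner-specific antibodies detected binding, and scanned fluorescence was regression-normalized.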

[2] = test system: PPARg:RXRa IVT, anti-PPARg (NR concentration 270 nM, RXRa partner concentration 90 nM)
Procedure, shortened: as §1

[3] = test system: PPARg DBDmut:RXRa IVT, anti-PPARg (DBD mutation: PPARg1 K132A/R137A, NR concentration 270 nM, RXRa partner concentration 90 nM)
Procedure, shortened: as §1

[4] = test system: PPARg DBDmut IVT, anti-PPARg (DBD mutation: PPARg1 K132A/R137A, NR concentration 270 nM)
Procedure, shortened: as §1

[5] = test system: PPARg homodimer (NR concentration 180 nM)
Procedure, shortened: as §1

[6] = test system: PXR:RXRa (NR concentration 270 nM, RXRa partner concentration 90 nM)
Procedure, shortened: as §1

[7] = test system: PXR homodimer (NR concentration 270 nM)
Procedure, shortened: as §1

[8] = test system: RARa:RXR (NR concentration 270 nM, RXRa partner concentration 90 nM)
Procedure, shortened: as §1

[9] = test system: RARa homodimer (NR concentration 270 nM)
Procedure, shortened: as §1

[10] = test system: RARb:RXRa (NR concentration 270 nM, RXRa partner concentration 90 nM)
Procedure, shortened: as §1

[11] = test system: RARb homodimer (NR concentration 270 nM)
Procedure, shortened: as §1

[12] = test system: RARg:RXRa (NR concentration 270 nM, RXRa partner concentration 90 nM)
Procedure, shortened: as §1

[13] = test system: RARg homodimer (NR concentration 270 nM)
Procedure, shortened: as §1

[14] = test system: RXRa DBDmut IVT, anti-RXR (DBD mutation: RXRa K156A/R161A, NR concentration 90 nM)
Procedure, shortened: as §1

[15] = test system: RXRa homodimer (NR concentration 180 nM)
Procedure, shortened: as §1

[16] = test system: THRa:RXRa (NR concentration 90 nM, RXRa partner concentration 90 nM)
Procedure, shortened: as §1

[17] = test system: THRa homodimer (NR concentration 90 nM)
Procedure, shortened: as §1

[18] = test system: VDR homodimer (NR concentration 270 nM)
Procedure, shortened: as §1

Sequence	PBM binding z-score [1]	PBM binding z-score [2]	PBM binding z-score [3]	PBM binding z-score [4]	PBM binding z-score [5]	PBM binding z-score [6]	PBM binding z-score [7]	PBM binding z-score [8]	PBM binding z-score [9]	PBM binding z-score [10]	PBM binding z-score [11]	PBM binding z-score [12]	PBM binding z-score [13]	PBM binding z-score [14]	PBM binding z-score [15]	PBM binding z-score [16]	PBM binding z-score [17]	PBM binding z-score [18]
TCTAGTTGGTCAAAGGTCACACGCTCGAAATGCG	3.58	6.36	0.719	1.69	5.16	6	2.22	7.76	3.91	4.97	5.31	7.41	6.67	1.72	8.75	4.01	2.09	2.92
ATCTCTAGGTAAGACTCAGCTCAGTGAAGAACGC	1.68	1.02	0.287	1.14	0.51	-0.0635	0.232	-0.0237	0.868	-0.0169	0.128	-0.176	0.0732	0.0476	-0.204	0.124	0.524	0.3
AATACAGGGTCATAGTAGGCCAGAGTACGCACAG	2.62	4.56	1.47	2.3	2.67	4.36	0.689	4.7	0.787	4.05	3.26	4.92	4.13	3.36	5.63	4.23	1.41	3.6
TATACAGGGTCAAAGGCCAGAGAACGAATGTCGA	2.4	4.67	1.74	1.99	2.58	4.27	0.698	6.02	1.1	4.27	3.31	5.7	5.34	2.75	7.14	3.4	0.635	2.34
CGTCCCAGGTCAGAGAGGTCAGTGAATGCCGAGT	1.78	2.54	-0.171	-0.892	3.01	5.38	10.2	4.83	0.426	4.48	4.89	5.03	5.73	1.72	4.33	4.24	2.92	4.31
TCCTATAGGTAAAGGTGAAAGTCGAACGATATGA	2.74	3.09	0.482	0.679	0.768	1.12	-0.316	1.49	0.203	1.96	1.42	1.47	1.3	0.809	1.98	1.26	-0.248	0.13
ATATGTAGGTTACGGGTCATTCAGGTTGGTTCGC	7.79	7.99	5.13	4.88	3.88	4.78	1.67	4.07	1.28	2.92	3.24	3.35	2.58	1.69	4.31	3.15	1.49	3.37
CCAGACAGGTGAGAAGGTAACACAGCCTCGATTA	1	0.723	-0.672	-0.419	0.988	-0.0224	0.73	0.409	0.978	0.799	1.03	0.858	0.833	0.148	0.73	0.62	0.195	0.124
TTGCCTAGGTCAGATCGGGCCAGTATACGCTATA	0.589	1.07	-1.83	-1.18	0.162	1.47	-0.653	1.46	-0.953	3.07	2.16	2.77	3.6	0.0965	1.51	3.9	-0.108	-0.389
TCATATAGGTAAACAGGTGAAAGGCCGTAAGTTA	4.71	4.59	1.06	1.36	1.42	0.956	0.656	1.37	1.25	0.989	1.29	0.793	0.375	1.61	1.2	0.682	0.262	0.499
ATACCAAGGTGATCGTGAGGTCGTTGAGACTAAC	0.478	1.15	0.272	-0.217	0.626	2.93	1.28	1.91	0.197	1.39	1.66	2.25	0.747	0.611	1.66	3.4	2.38	2.82
TTAGCAAGGTGAAAGGTCGTTGATGCACGCCTTG	2.15	4.63	0.373	-0.113	1.42	3.85	0.158	5.72	-0.524	2.98	2.23	4.16	1.75	0.67	5.52	3.02	0.254	1.18
GCTTACGGGTCAAAGTTTATAGCATGAATAGAAT	4.19	5.17	1.43	1.62	2.34	4.83	1.1	6.42	0.895	4.06	2.72	5.32	4.39	3.19	7.06	2.9	-0.354	2.25
CGAACAAGGTCAAGGACAGTGAATCTCCGCACGC	4.85	4.49	1.31	0.251	2.38	3.97	0.628	4.74	0.971	5.2	4.07	6.08	6.35	3.61	6.26	4.03	2.93	2.3
GCTACAGGGTCAGCTAGAGGCCAGAGTATGGAAA	1.26	1.75	-0.627	-0.389	1.43	3.1	-0.36	4	-0.208	4.32	3.3	6.74	5.02	1.48	4.32	3.23	0.349	0.386
TCTTGTCGATCAATAGAGGTTAAGAAAGTGCGCT	1.37	0.566	1.29	0.928	0.669	2.97	0.471	1.82	-0.217	1.09	1.53	0.847	0.688	0.601	1.46	1.94	-0.159	0.435
TCTAGTTGGTCACGCAGGTCACACACGACGGGTA	2.32	3.48	0.238	1.23	1.91	2.72	0.544	3.15	1.14	3.05	3.63	3.59	3.7	1.03	3.08	2.92	1.81	1.76
GCTTATAGGTAATACAAGGTGAAAGTCCGATTGT	3.24	2.78	1	1.03	0.685	0.829	0.193	1.93	1.06	0.613	1.05	0.63	0.649	0.59	0.772	4.28	1.16	0.227
CCTAGTTGGTCAGGAGGTCAGACACCGGATATGA	1.06	2.24	0.271	0.265	2.85	2.7	0.934	3.13	1.66	2.92	3.57	3.8	3.09	0.173	2.74	2.43	1.11	1.42
CCAGACAGGTGGGAAGGTAACTCAGCCTCGATTA	-0.289	-0.383	-0.344	-0.717	0.689	-0.359	0.0826	-0.164	0.496	-0.0117	0.465	-0.192	-0.24	-0.499	-0.186	-0.392	0.393	-0.38
TAGCCTAGGTCAGATCGGTCCAGTATACGCTATA	0.702	1.74	-0.14	-0.564	-0.166	2.34	-0.919	0.948	-0.74	2.78	1.89	2.06	3.2	-0.21	1.2	2.97	0.0173	0.23
AAAACAGGGTCACTAGGCCAGAGTAGGTACGAAT	5.29	6.57	2.03	1.25	2.68	3.58	0.329	4.8	1.21	4.18	3.35	5.4	4.84	2.95	5.7	3.48	1.18	2.76
TCTAGTTGGTCACGGAAGTCACACACGACGGGTA	2.3	2.31	1.45	0.841	1.08	0.653	0.0861	1.01	1.21	1.65	1.41	1.36	1.54	0.587	1.21	0.441	0.354	0.0407
TCTCGGAGGACACGAAAGGTCAGAGCGCGACATC	1.45	1.17	-0.212	-0.0951	3.06	4.27	0.685	4.73	1.1	4.27	4.91	5.18	5.35	1.09	4.3	3.82	1.12	1.22
ACTATTAGTTGACTTAGGGCAACCGTTACGACGC	0.596	0.527	1.12	0.546	0.51	0.554	0.502	0.863	0.271	0.949	1.34	0.618	0.892	1.01	0.622	1.53	0.619	0.195
CAAACTAGGTCACCGGAAGGTAAAAGTCCGCATG	8.41	8.97	5.23	6.11	4.02	2.47	0.103	3.44	0.872	4.32	3.46	5.33	5.29	1.61	3.87	3.69	1.84	1.01
CGTCAAAGTTCAACTAAGGAAACGTAAAGCACGC	0.565	1.62	1.02	0.369	3.9	4.87	2.97	4.48	1.12	5.19	3.66	5.97	6.45	4.6	4.94	4.5	0.0826	3.88
TTACCGAGGTGAAGGTCGTTGATCCCTCTGTAGA	1.78	3.4	0.416	0.34	0.505	1.72	0.178	1.84	-0.539	2.11	1.72	1.58	1.02	-0.12	2	2.66	1.16	0.99
CAAACTAGGTCATCCAGGACAGTGAATACATTGA	8.23	8.47	4.2	2.88	2.69	2.23	1.49	2.85	1.49	3.84	3.12	4.15	4.93	2.37	3.09	3.76	2.38	2.21

Reference: the supplement of paper PMC6555819
